These molecules were tested on BadR/P_H16_RS27200 cyclohexanecarboxylate biosensor (pEH159) (assay: relative induction of RFP reporter vs primary effector (background-corrected); higher = stronger activation of the biosensor). Details: inducer concentration 5 mM; 6 h; Cupriavidus necator H16; minimal medium + 0.4% gluconate.
Experimental: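 C. necator H16 strains, each carrying one of 21 transcription factor/inducible promoter–mRFP biosensor plasmids, were grown in minimal medium in 96-well plates (robotic platform). Each was exposed to 46 structurally or metabolically related compounds at 5 mM at 30 °C. OD-normalised RFP fluorescence was read 6 h later and expressed as relative induction (%) = 100 × (FL compound − FL uninduced)/(FL primary inducer − FL uninduced); mean of n=4.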
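Further: RFP excited at 585 nm with emission read at 620 nm, culture medium blanks subtracted from fluorescence and absorbance prior to normalisation.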

Compound	relative induction of RFP reporter [%]
CCCC(=O)O [butyric acid]	0.491
O=C(O)/C=C/C(=O)O [fumarate]	-0.161
O=C(O)c1ccc(O)cc1 [4-hydroxybenzoate]	0.236
O=C(O)CC(CC(=O)O)C(=O)O [tricarballylate]	-0.288
O=C(O)C1CCCC1 [cyclopentane-1-carboxylate]	10.9
Cn1c(=O)c2c(ncn2C)n(C)c1=O [caffeine]	-0.151
C[C@H](N)C(=O)O [L-alanine]	-0.206
Cn1cnc2c1c(=O)[nH]c(=O)n2C [theobromine]	0.638
O=C(O)c1cccnc1 [nicotinate]	-0.229
NCCS(=O)(=O)O [taurine]	-0.635
NCC(=O)O [glycine]	-0.419
O=c1cc[nH]c(=O)[nH]1 [uracil]	-0.342
O=C(O)C[C@H](O)C(=O)O [L-malate]	-0.0424
CC(N)CC(=O)O (stereo not given) [3-aminobutanoate]	-0.361
NC(C(=O)O)c1ccccc1 (racemic) [D,L-2-phenylglycine]	-0.673
N[C@@H](Cc1c[nH]c2ccccc12)C(=O)O [L-tryptophan]	-0.253
O=C(O)C1=C[C@@H](O)[C@@H](O)[C@H](O)C1 [shikimate]	0.552
NC(=O)CC[C@H](N)C(=O)O [L-glutamine]	-0.359
NCC(O)C(=O)O (stereo not given) [3-amino-2-hydroxypropanoate]	0.0183
O=C(O)CCC(=O)O [succinate]	-0.371

Compound	relative induction of RFP reporter [%]
Oc1ccccc1O [catechol]	1.99
O=S(=O)(O)CCO [isethionate]	0.494
O=C(O)C(O)C(=O)O [tartronic acid]	-0.292
O=C(O)c1cc(=O)c2ccccc2[nH]1 [kynurenate]	-0.549
O=C(O)c1c(O)cccc1O [2,6-dihydroxybenzoate]	0.241
C[C@@H](O)C(=O)O [D-lactate]	-0.262
O=C(O)/C=C\C=C/C(=O)O [cis,cis-muconate]	-0.641
NCCc1ccc(O)c(O)c1 [dopamine]	1.95
O=C(O)C(O)c1ccccc1 (stereo not given) [mandelic acid]	0.747
NCC(N)C(=O)O (stereo not given) [2,3-diaminopropanoate]	-0.224
Oc1ccccc1 [phenol]	-0.423
O=CC(=O)O [glyoxylate]	-0.137
Oc1ccc(O)cc1 [hydroquinone]	4.02
Oc1cccc(O)c1 [resorcinol]	0.33
O=C(O)C1=CCCCC1 [cyclohexene-1-carboxylate]	80.5
O=c1[nH]cnc2nc[nH]c12 [hypoxanthine]	-0.186
CCC(=O)O [propanoate]	-0.236
CC(=O)CCC(=O)O [levulinic acid]	0.15
N[C@@H](CC(=O)O)C(=O)O [L-aspartate]	-0.282
O=C(O)[C@@H](O)[C@@H](O)[C@H](O)[C@@H](O)C(=O)O [glucarate]	-0.576

Reference: the supplement of paper PMC7057948, “A genome-wide approach for identification and characterisation of metabolite-inducible systems” (Nature Communications, 2020)
